Shown are actives, neighbours in structure and some others; about 17% of the full set was active somewhere.
ClpP mod = qHTS Assay for Activators of ClpP; ATP-dependent Clp protease proteolytic subunit (Bacillus subtilis (strain 168)), P80244; purified B. subtilis ClpP, FRET peptide cleavage, 20 min; Potency, µM (top dose mostly 57.5 µM), inactives show top-dose activity change, negative = active; 340,000 compounds, 1.9% hits; AID 651965, 2013; active = well fitted falling curve with a large enough effect; inconclusive = small, poorly fitted or top-dose-only effect; inactive = no such curve, though single readings can be large or run the other way; also: the source files actives as falling curves though it sought activators and does not explain the sign; nearly all actives have a fitted effect of over 65% in size
Target sequence (P80244 whole entry, looked up): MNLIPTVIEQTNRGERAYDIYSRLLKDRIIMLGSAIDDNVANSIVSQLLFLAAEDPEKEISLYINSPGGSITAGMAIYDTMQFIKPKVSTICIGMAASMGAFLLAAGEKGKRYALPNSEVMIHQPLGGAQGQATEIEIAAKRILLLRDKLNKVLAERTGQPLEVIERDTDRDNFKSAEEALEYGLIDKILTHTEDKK
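Buffer: 100 mM Tris/HCl pH8, 100 mM KCl, 0.05% low protease BSA, 2.5% glycerol, 0.01% Tween-20. ClpP 10 microg/mL final; 20 min RT; delta FRET normalized to ADEP and DMSO controls.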
DT40 TDP1 CPT = growth inhibition of DT40 Tdp1-/-;hTDP1 cells with camptothecin (screen for TDP1 inhibitors). 420,000 compounds, 12% hits. AID 686979. chicken DT40 Tdp1-/-;hTDP1 cells + 20 nM CPT, ATP luminescence, 48 h. Potency, µM (highest dose often 46.2 µM), for inactives: at the top dose activity change, negative = growth inhibition, most hits filed as inhibitors; also: % is scaled to controls: 0 for no effect and ±100 for the full control effect; nearly all actives have a fitted effect of over 55% in size
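Chicken DT40 Tdp1-/- cells stably complemented with human TDP1 were seeded at 400 cells/well in medium containing 20 nM camptothecin, exposed to pin-transferred compounds, and grown at 37 °C for at least 48 hr. Viability was read as ATP luminescence.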
TDP1 cell noCPT = qHTS for Inhibitors of human tyrosyl-DNA phosphodiesterase 1 (TDP1): qHTS in cells in absence of CPT. 420,000 compounds, 15% hits. AID 686978, 2013. Potency, µM (doses to about 46.2 µM), for inactives: at the highest dose activity change, negative = growth inhibition, usual class: inhibitors. DT40 Tdp1-/- hTDP1 cells, no CPT, ATP luminescence, 48 h; also: % is scaled to controls: 0 for no effect and ±100 for the full control effect; nearly all actives have a fitted effect of over 55% in size
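Seeded 400 DT40-hTDP1 cells/well (vehicle DMSO, no 20 nM CPT); pinned compounds; ≥48 hr at 37 °C; CellTiter-Glo luminescence as viability measure.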
TDP1 inh = TDP1 (human) enzyme inhibition | 350,000 compounds, 0.28% hits | recombinant TDP1, AlphaScreen DNA substrate cleavage | Q9NUW8 | Potency, µM (highest dose often 130 µM), without a hit: top-dose activity change, negative = inhibition, actives largely listed as inhibitors; also: % is scaled to controls: 0 for no effect and ±100 for the full control effect; nearly all actives have a fitted effect of over 40% in size
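AlphaScreen read-out: signal falls as enzyme removes the 3' tyrosine-FITC from a 5'-biotinylated DNA oligo (15 nM, 5 min, RT). Enzyme was E. coli-made recombinant Tdp1 at 1 nM, exposed to compound for 15 min beforehand; beads 10 ug/ml, 10 min.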
* hit, by the source's call; ? = inconclusive; . = not tested or not shown; [ ] = remark or other dose. Unless noted, calls follow the shape of the dose curve; as a rule, active = well fitted curve in the direction sought with a large enough effect; inconclusive = small, poorly fitted or top-dose-only effect, or another doubt; inactive = no such curve, though single readings can be large; an effect the other way counts as inactive or inconclusive. Potency is read from the fitted curve at half-maximal effect.

SMILES | ClpP mod | DT40 TDP1 CPT | TDP1 cell noCPT | TDP1 inh
COc1cccc(-c2nc(SCC(=O)NCC3CCCO3)c(-c3ccc(Cl)cc3)[nH]2)c1 (stereo not drawn) | 25µM* | ? | ? | 2%[12.3 µM]
C=CCOc1ccc(CNc2ccc3[nH]c(=O)[nH]c3c2)cc1 | 0% | ? | ? | 6%
O=C(Nc1cccc2ccccc12)N(c1ccccc1)c1ccccc1 | -26% | 21µM* | 21µM* | .
COc1cccc(OCc2nc3ccccc3c(=O)n2N)c1 | 0% | ? | -12% | 5%
Cc1ccc(Cl)cc1N1CCN(CCNC(=O)Nc2ccc(Cl)cc2)CC1 | 0% | 12µM* | ? | 0%
COCCNC(=O)/C(C#N)=C/c1c(F)cccc1Cl | . | ? | 10µM* | 3%
COCCCNC(=O)c1ccc(N2CCCC2)c(NS(=O)(=O)c2ccc(C)cc2)c1 | -5% | -27% | ? | 5%
COc1ccc(NC(=O)c2sc3nc4c(cc3c2N)CCCCCC4)cc1OC | 7% | ? | ? | .
O=C(NC1CCCC1)C(c1cccs1)N(Cc1ccco1)C(=O)Cn1nnc(-c2cccs2)n1 (stereo not drawn) | -1% | 21µM* | ? | 5%
O=C(N/N=C/c1ccc(O)c([N+](=O)[O-])c1)C(O)(c1ccccc1)c1ccccc1 | . | ? | 2.9µM* | .
Cc1ccccc1Cn1c(CN2CCN(c3cc(Cl)ccc3C)CC2)nc2c1c(=O)[nH]c(=O)n2C | 0% | ? | 13µM* | 1%
O=C(NCCCN1CCCC1=O)c1sc2ccccc2c1Cl | -1% | 0% | -12% | 1%
O=C(CN1C(=O)COc2ccc(S(=O)(=O)N3CCOCC3)cc21)NCc1ccc(F)cc1 | 1% | -15% | -15% | 10%
Cc1ccc2[nH]c3c(c2c1)CN(C(=O)CN1CCCc2ccccc21)CC3 | 1% | 23µM* | ? | 12%
COc1ccc(OCCn2c(C)nc3cc(C)c(C)cc32)cc1 | -1% | 15µM* | 21µM* | 6%
O=C(OC1C[C@@H]2CC3C[C@H](C1)N2CC3=O)c1c[nH]c2ccccc12 (stereo partly drawn) | . | ? | 21µM* | .
O=C(O)c1cccc(NC(=O)c2cccc(S(=O)(=O)N3CCc4ccccc43)c2)c1 | . | 3% | 9% | .
O=C(NC1CCCC1)C1c2ccccc2OCC(=O)N1C1CC1 (stereo not drawn) | -2% | 9% | -8% | .
CCCN(CC(=O)Nc1ccccc1OC)C(=O)c1ccc(=O)[nH]c1 | . | ? | 9% | .
O=C(COc1ccccc1Cl)NC1CC1 | 0% | 0% | 12% | 2%
C=CCOc1ccc(C2/C(=C(\O)c3ccc4c(c3)OCCO4)C(=O)C(=O)N2CCCN2CCOCC2)cc1 (stereo not drawn) | -2% | -23% | 27% | 7%
CCCCCCCC(=O)N/N=C/c1ccc(Br)cc1 | 0% | ? | 15µM* | 0%
CCCCOc1ccc(C(=O)NCC2(N3CCN(C)CC3)CCCCC2)cc1 | -1% | ? | 18µM* | 4%
COc1ccc(CNc2ncncc2-c2ccc3c(c2)OCO3)c(OC)c1 | . | -30% | ? | 20%[56.1 µM]
COc1ccc(/C=N/NC(=O)c2ccc(NC(=O)c3cccc([N+](=O)[O-])c3)cc2)c(OC)c1 | . | -26% | ? | 5%
Cc1nc2ccccc2cc1OCc1ccccc1 | -7% | 12µM* | 16µM* | 0%
COc1ccc(/C=N/NC(=O)c2ccc3ccccc3c2)cc1OS(=O)(=O)c1ccc(NC(C)=O)cc1 | ? | 4.6µM* | 3.7µM* | 2%
O=C(Nc1ccc([N+](=O)[O-])cc1)Nc1cnccn1 | -5% | ? | 16µM* | 1%
